Each structure is given as a SMILES string. Records with an inconclusive call do not appear. Active and inactive are the calls of the source. Unless noted, the call rests on the fitted dose curve.

Experiment [1] addresses Peroxisome proliferator-activated receptor delta (Homo sapiens) (UniProt Q03181). The experiment is described as follows: qHTS assay to identify small molecule agonists of the peroxisome proliferator-activated receptor delta (PPARd) signaling pathway (AID 743212). Put shortly: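 Tox21 library screened in GeneBLAzer PPARd UAS-bla HEK293H cells. After compound treatment at 37 C, a FRET-based beta-lactamase substrate was applied for 2 h and fluorescence recorded.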
On the technique in general: In qHTS, concentration-response curves come from the screen itself.

Experiment [2] can be described thus: qHTS assay to identify small molecule antagonists of the peroxisome proliferator-activated receptor delta (PPARd) signaling pathway - cell viability counter screen (AID 743213; active means well fitted curve in the direction sought with a large enough effect in the repeat runs; an effect the other way counts as inactive or inconclusive; further: nearly all actives have a fitted effect of over 50% in size; further: potency means the concentration at half of the fitted maximal effect). Put shortly:
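CellTiter-Glo was added to PPARd-bla HEK293H wells following 17 h compound treatment in the presence of 300 nM L165041. Luminescence was recorded after 30 min at room temperature.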

Experiment [3] addresses Peroxisome proliferator-activated receptor delta (Homo sapiens) (UniProt Q03181). The experiment in a line: qHTS assay to identify small molecule antagonists of the peroxisome proliferator-activated receptor delta (PPARd) signaling pathway (AID 743215; active means well fitted inhibition curve with a large enough effect in the signal ratio in the repeat runs, not every such curve was filed as active; the % refers to the signal ratio;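 further: cells stimulated with agonist L165041 at 300 nM final during compound exposure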; further: potency means the concentration at half of the fitted maximal effect). Put shortly: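 Here, a reporter line (HEK293H, beta-lactamase under a UAS) measures PPARd signaling. Compounds are tested against agonist L165041 at 300 nM final concentration over 17 h at 37 C, with fluorescence read after substrate.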

Experiment [4] can be described thus: qHTS assay to identify small molecule antagonists of the farnesoid-X-receptor (FXR) signaling pathway - cell viability counter screen (AID 743221; active means well fitted cell-killing curve with a large enough effect in the repeat runs, not every such curve was filed as active; further: nearly all actives have a fitted effect of over 50% in size; further: potency means the concentration at half of the fitted maximal effect). A digest of the protocol: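 After a 5 h settling period, FXR-bla HEK 293T cells receive compound and chenodeoxycholic acid (50 uM final) and incubate 16 h at 37 C; CellTiter-Glo luminescence, read after 30 min at room temperature, reports cell viability.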

The target in experiment [5] is Vitamin D3 receptor (Homo sapiens) (UniProt P11473). The experiment in a line: qHTS assay to identify small molecule agonists of the vitamin D receptor (VDR) signaling pathway (AID 743222). A digest of the protocol:
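Tox21 cell reporter format: VDR-bla line, 16 h compound exposure in 5% CO2 at 37C, then fluorescence intensity after 2 h with LiveBLAzer B/G FRET substrate.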

Experiment [6] is described as follows: qHTS assay to identify small molecule agonists of the NFkB signaling pathway - cell viability counter screen (AID 1159515). Further: nearly all actives have a fitted effect of over 55% in size. Further: potency means the concentration at half of the fitted maximal effect. Put shortly: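 Tox21 library compounds were tested for cytotoxicity against NFkB-bla ME-180 cells during a 5 hr exposure at 37 C. CellTiter-Glo luminescence served as the viability read-out.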
The nature of experiment [7]: qHTS assay to identify small molecule agonists of the endoplasmic reticulum stress response signaling pathway - cell viability counter screen (AID 1159517). Further: nearly all actives have a fitted effect of over 50% in size. Further: potency means the concentration at half of the fitted maximal effect. Put shortly:
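In parallel with the ESRE reporter read, cytotoxicity was scored by CellTiter-Glo luminescence (30 min, room temperature) on HeLa ESRE-bla cells dosed for 5 hr.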

Experiment [8] can be described thus: qHTS assay to identify small molecule antagonists of the retinoid-related orphan receptor gamma (ROR-gamma) signaling pathway - cell viability counter screen (AID 1159520; active means well fitted curve in the direction sought with a large enough effect in the repeat runs; an effect the other way counts as inactive or inconclusive; further: nearly all actives have a fitted effect of over 50% in size; further: potency means the concentration at half of the fitted maximal effect). A digest of the protocol: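 Tet-on ROR gamma CHO cells were given compounds for 2 hr, then doxycycline hyclate at 1 uM final, and incubated 16 hr at 37 C. Viability was measured as ATP content by CellTiter-Glo luminescence.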

A short description of experiment [9]: qHTS assay to identify small molecule agonists of the AP-1 signaling pathway - cell viability counter screen (AID 1159525). Further: nearly all actives have a fitted effect of over 55% in size. Further: potency means the concentration at half of the fitted maximal effect. A digest of the protocol:
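Same-well cytotoxicity counter screen of the Tox21 10K library in ME-180 cells. The readout is ATP-dependent luminescence after 5 h compound treatment. Data are normalised to DMSO and tetra n-octyl ammonium bromide controls.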

For experiment [10], the target named is Bile acid receptor (Homo sapiens) (UniProt Q96RI1). The experiment is described as follows: qHTS assay to identify small molecule agonists of the farnesoid-X-receptor (FXR) signaling pathway (AID 743220; active means well fitted activation curve with a large enough effect in the signal ratio in the repeat runs, not every such curve was filed as active; the % refers to the signal ratio). Put shortly: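 FXR-UAS-bla HEK 293T cells carrying a UAS-driven beta-lactamase reporter were plated for 5 h at 37C/5% CO2, then exposed to DMSO-dissolved Tox21 10K compounds for 16 h at 37C. A LiveBLAzer B/G FRET substrate was loaded for 2 h at room temperature before fluorescence reading.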

Experiment [11] can be described thus: qHTS assay to identify small molecule agonists of the vitamin D receptor (VDR) signaling pathway - cell viability counter screen (AID 743224; active means well fitted curve in the direction sought with a large enough effect in the repeat runs; an effect the other way counts as inactive or inconclusive; further: nearly all actives have a fitted effect of over 50% in size; further: potency means the concentration at half of the fitted maximal effect). Put shortly:
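CellTiter-Glo viability readout on VDR-bla cells, measured after 16 h of compound treatment at 37C in the same wells.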

Experiment [12] concerns the target Nuclear receptor ROR-gamma (Homo sapiens) (UniProt P51449). The experiment is described as follows: qHTS assay to identify small molecule antagonists of the retinoid-related orphan receptor gamma (ROR-gamma) signaling pathway (AID 1159521; active means well fitted curve in the direction sought with a large enough effect in the repeat runs; an effect the other way counts as inactive or inconclusive; further: nearly all actives have a fitted effect of over 50% in size; further: potency means the concentration at half of the fitted maximal effect). Put shortly:
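Decreased RORE-driven luciferase luminescence indicates antagonism. Tet-on RORγ CHO cells received compound, then 1 uM final doxycycline 2 h later; signal read after 16 h incubation.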

A short description of experiment [13]: qHTS assay to identify small molecule agonists of the AP-1 signaling pathway (AID 1159526).
Experiment [14] can be described thus: qHTS assay to identify small molecule antagonists of the vitamin D receptor (VDR) signaling pathway - cell viability counter screen (AID 743225; active means well fitted curve in the direction sought with a large enough effect in the repeat runs; an effect the other way counts as inactive or inconclusive; further: nearly all actives have a fitted effect of over 50% in size; further: potency means the concentration at half of the fitted maximal effect). Put shortly:
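Parallel cytotoxicity test: VDR-UAS-bla HEK 293T, 3 nM (final) 1-alpha,25-dihydroxyvitamin D3 with test compound, 16 h, 37C. Endpoint is CellTiter-Glo luminescence in the same wells.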

Experiment [15] in a line: qHTS assay to identify small molecule agonists of the RXR signaling pathway - cell viability counter screen (AID 1159529; active means well fitted curve in the direction sought with a large enough effect in the repeat runs; an effect the other way counts as inactive or inconclusive; further: nearly all actives have a fitted effect of over 50% in size; further: potency means the concentration at half of the fitted maximal effect). A digest of the protocol: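 In this parallel viability measure, GeneBLAzer RXR-alpha HEK 293T cells (2% charcoal-stripped FBS) were given a 5 hr preincubation, treated with compounds 16 hr at 37 C, and read by CellTiter-Glo luminescence.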
Experiment [16] in a line: qHTS assay to identify small molecule agonists of the farnesoid-X-receptor (FXR) signaling pathway - cell viability counter screen (AID 743218; active means well fitted curve in the direction sought with a large enough effect in the repeat runs; an effect the other way counts as inactive or inconclusive; further: nearly all actives have a fitted effect of over 45% in size; further: potency means the concentration at half of the fitted maximal effect). A digest of the protocol: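 Quantitative HTS counter screen measuring ATP-based viability via CellTiter-Glo luminescence in HEK 293T cells carrying a UAS-driven beta-lactamase reporter, after 16 h compound exposure at 37 C.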

For experiment [17], the target named is Bile acid receptor (Homo sapiens) (UniProt Q96RI1). The experiment is described as follows: qHTS assay to identify small molecule antagonists of the farnesoid-X-receptor (FXR) signaling pathway (AID 743217; active means well fitted inhibition curve with a large enough effect in the signal ratio in the repeat runs, not every such curve was filed as active; the % refers to the signal ratio). Put shortly:
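Test compounds are pin-transferred onto FXR-bla HEK 293T cells, then chenodeoxycholic acid is added at 50 uM final. After 16 h at 37 °C, LiveBLAzer B/G substrate is applied for 2 h at room temperature and fluorescence read.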

Experiment [18] deals with Retinoic acid receptor RXR-alpha (Homo sapiens) (UniProt P19793). The experiment is described as follows: qHTS assay to identify small molecule agonists of the RXR signaling pathway (AID 1159527). Further: nearly all actives have a fitted effect of over 35% in size. Put shortly:
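16 hr incubation of compound-treated RXR-alpha-UAS-bla HEK 293T cells (2% charcoal-stripped FBS, 37 C) preceded a 2 hr room-temperature LiveBLAzer FRET substrate step and blue/green fluorescence measurement.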

Sequence of Vitamin D3 receptor (Homo sapiens) (P11473 whole entry, looked up): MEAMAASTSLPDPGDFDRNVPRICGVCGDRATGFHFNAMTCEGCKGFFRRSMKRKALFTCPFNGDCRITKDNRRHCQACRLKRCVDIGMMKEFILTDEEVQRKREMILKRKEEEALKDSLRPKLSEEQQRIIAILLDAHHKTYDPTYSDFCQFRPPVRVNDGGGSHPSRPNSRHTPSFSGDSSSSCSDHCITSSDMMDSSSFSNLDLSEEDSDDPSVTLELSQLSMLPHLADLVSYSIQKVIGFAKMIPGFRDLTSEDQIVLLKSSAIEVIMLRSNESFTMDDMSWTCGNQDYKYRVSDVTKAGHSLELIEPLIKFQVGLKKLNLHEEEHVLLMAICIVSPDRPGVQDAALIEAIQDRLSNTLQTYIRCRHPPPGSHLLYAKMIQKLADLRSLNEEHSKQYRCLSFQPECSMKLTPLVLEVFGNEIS
Sequence of Peroxisome proliferator-activated receptor delta (Homo sapiens) (Q03181 whole entry, looked up): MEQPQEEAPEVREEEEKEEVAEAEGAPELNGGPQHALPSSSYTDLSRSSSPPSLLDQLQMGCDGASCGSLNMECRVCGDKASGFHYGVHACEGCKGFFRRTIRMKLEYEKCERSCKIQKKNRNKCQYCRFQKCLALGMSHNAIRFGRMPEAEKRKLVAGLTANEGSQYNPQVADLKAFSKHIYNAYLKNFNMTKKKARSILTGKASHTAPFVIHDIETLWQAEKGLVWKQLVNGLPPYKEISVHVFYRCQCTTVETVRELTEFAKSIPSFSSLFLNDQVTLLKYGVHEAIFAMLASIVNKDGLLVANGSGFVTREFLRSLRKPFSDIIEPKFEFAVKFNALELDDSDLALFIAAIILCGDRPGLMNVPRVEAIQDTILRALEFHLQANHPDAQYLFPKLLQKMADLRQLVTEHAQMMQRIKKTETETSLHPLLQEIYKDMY
Sequence of Bile acid receptor (Homo sapiens) (Q96RI1 whole entry, looked up): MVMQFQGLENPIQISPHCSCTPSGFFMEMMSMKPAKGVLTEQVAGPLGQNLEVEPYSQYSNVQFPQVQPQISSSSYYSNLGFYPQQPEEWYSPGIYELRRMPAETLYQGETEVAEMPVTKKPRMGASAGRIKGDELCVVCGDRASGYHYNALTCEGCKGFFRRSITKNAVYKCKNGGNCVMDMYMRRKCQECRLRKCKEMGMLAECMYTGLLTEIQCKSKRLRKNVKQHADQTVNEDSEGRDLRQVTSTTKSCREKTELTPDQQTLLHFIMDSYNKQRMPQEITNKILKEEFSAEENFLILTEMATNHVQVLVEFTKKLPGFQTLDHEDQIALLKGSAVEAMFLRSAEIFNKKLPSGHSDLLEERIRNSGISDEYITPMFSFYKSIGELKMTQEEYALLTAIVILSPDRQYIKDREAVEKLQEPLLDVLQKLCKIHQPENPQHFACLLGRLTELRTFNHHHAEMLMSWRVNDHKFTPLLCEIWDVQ
Sequence of Retinoic acid receptor RXR-alpha (Homo sapiens) (P19793 whole entry, looked up): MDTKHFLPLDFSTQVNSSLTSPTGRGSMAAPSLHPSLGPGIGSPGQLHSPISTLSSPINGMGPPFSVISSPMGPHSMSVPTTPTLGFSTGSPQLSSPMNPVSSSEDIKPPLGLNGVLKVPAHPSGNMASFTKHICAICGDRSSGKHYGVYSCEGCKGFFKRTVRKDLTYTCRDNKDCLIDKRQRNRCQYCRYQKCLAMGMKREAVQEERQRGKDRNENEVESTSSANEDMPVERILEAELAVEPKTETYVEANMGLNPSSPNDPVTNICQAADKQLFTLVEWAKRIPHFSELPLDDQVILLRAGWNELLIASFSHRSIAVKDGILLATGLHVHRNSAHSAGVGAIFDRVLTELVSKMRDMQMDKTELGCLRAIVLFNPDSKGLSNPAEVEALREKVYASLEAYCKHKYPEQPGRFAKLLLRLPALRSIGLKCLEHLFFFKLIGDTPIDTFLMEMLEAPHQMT

On to `CN(C)CCCOC1(Cc2ccccc2)CCCCCC1`, for which the Potency entry in [1], in experiment [2], in [3], in experiment [4], in experiment [5] and in experiment [6] was “inactive” in each case. For the same compound, the Potency entry in experiment [7], in [8] and in [9] was “inactive” throughout.
In the case of `COc1c(C)c2c(c(O)c1C/C=C(\C)CCC(=O)O)C(=O)OC2`, the Potency result in [10], in experiment [5], in experiment [11], in experiment [6], in experiment [9] and in experiment [13] was “inactive” throughout. The Potency in [7] is 16.9 µM (active); in experiment [12], 0.133 µM (active).
For `CC(C)=CCOc1ccc(/C=C/C(=O)c2ccc(OCC=C(C)C)cc2OCC(=O)O)cc1`, the Potency entry in experiment [2], in [5], in [11], in experiment [6], in experiment [7] and in experiment [8] was “inactive” throughout. Further, in [9], the Potency entry was “inactive”. Also, the Potency in experiment [4] was 21.1 µM (active).
Regarding `CCCCN(CCCC)c1ccc(C(=O)c2ccccc2C(=O)O)c(O)c1`, the Potency in experiment [2] was 44.1 µM (active); in experiment [4], 44.1 µM (active); in experiment [7] it was 35 µM (active). Also, the Potency result in [10], in experiment [6], in experiment [12], in experiment [9] and in experiment [13] was “inactive” in each case.
In the case of `CS(=O)(=O)CCNCc1ccc(-c2ccc3ncnc(Nc4ccc(OCc5cccc(F)c5)c(Cl)c4)c3c2)o1`, the Potency in experiment [2] was 21.1 µM (active); in [4], 26.6 µM (active); in experiment [11], 29.8 µM (active); in experiment [14], 21.3 µM (active); in [6] it was 16.9 µM (active); in experiment [7], 15.1 µM (active). In addition, the results for the Potency in experiment [8], in experiment [9] and in [15] were 29.8 µM (active), 21.3 µM (active) and 16.9 µM (active), respectively.
In the case of `Nc1nc2ccccc2n1Cc1ccc(F)cc1`, the Potency result in experiment [1], in experiment [2], in experiment [16], in [4], in experiment [5] and in experiment [11] was “inactive” in each case. For the same compound, the Potency result in [14], in experiment [6], in experiment [7] and in experiment [9] was “inactive” throughout. Also, in [12], the Potency was 10.6 µM (active).
`C=C(C)C(=O)OCC(O)COc1ccc(C(C)(C)c2ccc(OCC(O)COC(=O)C(=C)C)cc2)cc1` (centres undefined): the Potency entry in experiment [1], in [10], in experiment [5], in [6], in [7] and in [9] was “inactive” throughout. For the same compound, the Potency in experiment [2] was 13.8 µM (active); in experiment [3], 27.5 µM (active); in [11], 12.3 µM (active); in experiment [14], 19.5 µM (active); in experiment [12] it was 24.3 µM (active).
As for `CCCCCCCC/C=C\CCCCCCCCOCCO`, the Potency in experiment [2] was 25.4 µM (active); in experiment [16], 22.6 µM (active); in experiment [4], 28.4 µM (active); in experiment [11], 25.4 µM (active); in experiment [14] it was 9 µM (active); in [6], 31.9 µM (active). Besides, the Potency in [7] was 31.9 µM (active); in [12], 20 µM (active); in experiment [9] it was 25.4 µM (active); in [15], 22.6 µM (active).
On to `CO[Si](CCCNc1ccccc1)(OC)OC`, for which the Potency entry in [1], in experiment [2], in experiment [3], in experiment [17], in experiment [10] and in experiment [4] was “inactive” each time. Further, the Potency result in experiment [5], in experiment [11], in [14], in [6], in experiment [7] and in experiment [12] was “inactive” in each case. Besides, the Potency entry in [9], in experiment [18] and in experiment [15] was “inactive” each time.
